The results in this text go back to PubChem BioAssay (NCATS).

Assay [1] concerns the target Lysosomal acid glucosylceramidase (Homo sapiens) (UniProt P04062). In words: Glucocerebrosidase-p2 (AID 348; in the data active = potency below about 10 µM; also: potency is read from the fitted curve at half-maximal effect). As to conditions: purified GBA, blue fluorogenic substrate, 40 min. A digest of the protocol:
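Normal human glucocerebrosidase (0.2 nM) with blue fluorogenic substrate (80 uM final) in citrate/phosphate pH 5.9 with 10mM sodium taurocholate, 0.01% tween-20; 40 min RT, NaOH/glycine stop; fluorescence Ex 365/Em 440; AC50 from a titration from 0.6 nM upwards.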

A short description of assay [2]: AP1 Signaling Pathway (AID 357). Also: % is scaled to controls: 0 for no effect and ±100 for the full control effect. The following applies: ME-180 AP-1-bla reporter, EGF-induced, beta-lactamase ratio, 5 h; at 7.69 µM (top of the series) unless noted. The method in brief: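 Cells are seeded overnight, exposed to compound titrations and an EC50 level of EGF for 5 hours at 37 °C, then loaded with CCF4 dye for 2.5 hours. Beta-lactamase activity under the AP-1 element is read as a blue/green ratio.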

Assay [3] in a line: NFAT Signaling Pathway (AID 444).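 Also: carbachol stimulus at about its EC50 of 1 µM final; % is scaled to controls: 0 for no effect and ±100 for the full control effect.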 The following applies: Jurkat NFAT-bla M1, carbachol, beta-lactamase ratio, 5 h; at 7.69 µM (top of the series) unless noted. A digest of the protocol:
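Jurkat cells carrying an NFAT-driven β-lactamase reporter and co-transfected muscarinic M1 receptor were treated with compound plus carbachol (1 uM final, an EC50 level) for 5 h at 37 °C. CCF4 loading followed for 1 h at RT; 460/530 nm ratio gave %activity.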

A short description of assay [4]: Stat Signaling Pathway (AID 446).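 Also: ME-180 cervical cancer cells given 40 pM IL-6 alongside compound; SIE-controlled beta-lactamase reporter measured as 460/530 nm FRET emission ratio; % is scaled to controls: 0 for no effect and ±100 for the full control effect.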 The following applies: ME-180 (cervical carcinoma) SIE beta-lactamase reporter, IL-6 stimulated, 5 h; at 7.69 µM (top of the series) unless noted. A digest of the protocol:
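Emission at 460 and 530 nm (excitation 405 nm) reports SIE-controlled beta-lactamase in ME-180 cells. Cells received compound with 40 pM IL-6 for 5 hrs at 37 C; data scaled between 300 pM IL-6 and 125 nM JAK-inhibitor controls.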

In assay [5] the target is Glucocorticoid receptor (Homo sapiens) (UniProt P04150). In words: GR-EFC Redistribution (AID 451; calls by dose curve; also: potency is read from the fitted curve at half-maximal effect). As to conditions: CHO-K1 GR-EFC translocation, beta-gal luminescence, 2 h. A digest of the protocol: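 CHO-K1 cells stably expressing nuclear-localized β-gal enzyme acceptor and GR fused C-terminally to the enzyme donor fragment; ligand-driven nuclear translocation restores β-gal by complementation. Compounds titrated up to 46 uM final, 2 h at 37 °C; luminescence read.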

In assay [6] the target is Mitogen-activated protein kinase 10 (Mus musculus) (UniProt Q61831). Nature of the assay: JNK3 AlphaScreen Assay (AID 530).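 Also: kinase came from lysate of stimulated human HepG2 cells; % is scaled to controls: 0 for no effect and ±100 for the full control effect.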 As to conditions: JNK3 lysate, c-Jun phosphorylation; series mostly up to 57.1 µM. The method in brief: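 Biotinylated GST-cJun(1-79) served as substrate for JNK3 in HepG2 lysates stimulated with IL-1beta and TNF-alpha. ATP was 10 uM final, pH 7.6. Ser73 phosphorylation was quantified by AlphaScreen (680 nm excitation).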
(In general: Alpha assays give light when donor and acceptor beads are brought close together.)

The target in assay [7] is 3',5'-cyclic-AMP phosphodiesterase 4B (Homo sapiens) (UniProt Q07343). In words: qHTS Assay for Inhibitors of PDE-IV (AID 607; active = well fitted activation curve with a large enough effect in the main read-out, with a control signal flat, not every such curve was filed as active; also: % of control where 0% means no effect). The following applies: HEK293 ACTOne CNG channel cells, membrane potential fluorescence; series mostly up to 22.9 µM. A digest of the protocol:
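The readout is membrane depolarisation from a cAMP-sensing CNG channel, detected with a potential dye at ex 535/em 590. Cells were HEK293-derived (endogenous PDE-IV) at 1000 cells/well, titrated up to 22.9 uM final.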
Background: Quantitative high-throughput screening tests each substance at several concentrations.

A short description of assay [8]: qHTS Assay for Lipid Storage Modulators (AID 1519; calls by dose curve). The following applies: Drosophila S3 cells, BODIPY lipid droplet/cell ratio, laser cytometry, cells loaded with oleic acid; for activity change, negative = inhibition: at 57.5 µM (top of the series). A digest of the protocol:
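Cells seeded at 5,000 per well were treated with compounds over a concentration series and loaded with oleic acid (400 uM, as added). Lipid droplet fluorescence (488 nm excitation, 500-530 nm channel) was read by laser-scanning cytometry and normalized to 20 uM Triacsin C.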

Assay [9] can be described thus: Primary qHTS for small molecule stabilizers of the endoplasmic reticulum resident proteome: Secreted ER Calcium Modulated Protein (SERCaMP) assay (AID 1508630; active = well fitted curve in the direction sought with a large enough effect; an effect the other way counts as inactive or inconclusive; also: % is scaled to controls: 0 for no effect and ±100 for the full control effect). The following applies: SH-SY5Y GLuc-SERCaMP (Gaussia luciferase released on ER calcium loss) secretion, thapsigargin, luminescence; series mostly up to 38.4 µM. A digest of the protocol:
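The SH-SY5Y reporter protocol was run at 3 concentrations up to 38.3 uM (primary) or 11 concentrations (follow-up): 16 h compound, 100 nM thapsigargin for 4 h, then extracellular luciferase luminescence.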

Assay [10] concerns the target Cytochrome P450 1A2 (Homo sapiens) (UniProt P05177). Nature of the assay: p450-cyp1a2 (AID 410; calls by dose curve; also: potency is read from the fitted curve at half-maximal effect;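 as to activity change, negative = inhibition: -100% = full effect of reference inhibitor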). As to conditions: recombinant CYP1A2, luciferin-ME demethylation, luminescence; series mostly up to 57 µM. A digest of the protocol: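 20nM CYP1A2, 100uM Luciferin-ME (=Km), 100mM KPO4; cpd 10 min RT; +NADPH regen, 60 min RT; stop/detect 20 min; luminescence. Normalized to furafylline 57 uM = full inhibition.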

Assay [11] has as its target Cytochrome P450 2C9 (Homo sapiens) (UniProt P11712). Nature of the assay: qHTS Assay for Inhibitors and Substrates of Cytochrome P450 2C9 (AID 883; active = well fitted curve in the direction sought with a large enough effect; an effect the other way counts as inactive or inconclusive; also: % is scaled to controls: 0 for no effect and ±100 for the full control effect; nearly all actives have a fitted effect of over 60% in size). The following applies: recombinant CYP2C9, luciferin-H luminescence, 60 min; series mostly up to 57.1 µM. A digest of the protocol: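 Human CYP2C9 (10nM) hydroxylated Luciferin-H (100uM, at its KM) to luciferin in 25mM KPO4. Compound was preincubated 10 min at 37C, then NADPH regeneration started a 60 min reaction at 37C. Luminescence was read after detection reagent, normalized to 57uM sulphaphenazole.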

The target of assay [12] is Cytochrome P450 3A4 (Homo sapiens) (UniProt P08684). In words: qHTS Assay for Activators of Cytochrome P450 3A4 (AID 885; active = well fitted curve in the direction sought with a large enough effect; an effect the other way counts as inactive or inconclusive; also: nearly all actives have a fitted effect of over 65% in size). The following applies: recombinant CYP3A4, Luciferin-PPXE luminescence, 60 min; series mostly up to 57.1 µM. The method in brief:
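Activators are scored by enhanced luminescence from CYP3A4 conversion of luciferin-PPXE (25uM, equal to KM) to luciferin, after 60 min at RT with an NADPH-regenerating system.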

For assay [13], the target named is Cytochrome P450 2C19 (Homo sapiens) (UniProt P33261). In words: qHTS Assay for Inhibitors and Substrates of Cytochrome P450 2C19 (AID 899; active = well fitted curve in the direction sought with a large enough effect; an effect the other way counts as inactive or inconclusive; also: % is scaled to controls: 0 for no effect and ±100 for the full control effect; nearly all actives have a fitted effect of over 60% in size). As to conditions: recombinant CYP2C19, luciferin-H EGE luminescence; series mostly up to 57.1 µM. A digest of the protocol:
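Human CYP2C19 (5nM) with Luciferin-H EGE at 10uM (its KM) in 50mM KPO4 was preincubated with compound for 10 min at 37C. NADPH regeneration started a 60 min 37C reaction. Luciferin was read by luminescence, normalized to 57uM ketoconazole.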

Assay [14] has as its target Cytochrome P450 3A4 (Homo sapiens) (UniProt P08684). Nature of the assay: qHTS Assay for Inhibitors and Substrates of Cytochrome P450 3A4 (AID 884; active = well fitted curve in the direction sought with a large enough effect; an effect the other way counts as inactive or inconclusive; also: potency is read from the fitted curve at half-maximal effect; nearly all actives have a fitted effect of over 50% in size). The following applies: recombinant CYP3A4, Luciferin-PPXE luminescence; series mostly up to 57.1 µM. A digest of the protocol:
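Luminescent readout of luciferin produced by CYP3A4 (20 nM) dealkylation of Luciferin-PPXE, 25 uM (its KM). NADPH-driven reaction ran 60 min at RT after 10 min compound preincubation; data scaled to 57 uM ketoconazole as 100% inhibition.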

Assay [15] can be described thus: Confirmation and Secondary Assay for Modulators of Hemoglobin Beta Chain Splicing at IVS2 705 locus (AID 930; active = well fitted curve in the direction sought with a large enough effect; an effect the other way counts as inactive or inconclusive;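 also: HeLa cells stably expressing the EGFP-705 splicing reporter; % of control where 0% means no effect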). As to conditions: HeLa EGFP-705 splicing reporter, GFP fluorescence, 48 h; series mostly up to 38.3 µM. The method in brief:
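HeLa cells stably carrying EGFP interrupted by mutant beta-globin IVS2-705 intron (CMV-driven) were seeded at 500 cells/well, treated next day with compound for 2 days at 37C; corrected splicing restores EGFP, read as total peak GFP intensity per well.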

In assay [16] the target is Ubiquitin carboxyl-terminal hydrolase 1 (Homo sapiens) (UniProt O94782). In words: Inhibitors of USP1/UAF1: Pilot qHTS (AID 504865; active = well fitted curve in the direction sought with a large enough effect; an effect the other way counts as inactive or inconclusive;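 also: rhodamine fluorescence freed from ubiquitin-rhodamine substrate followed over time; top concentration of the series differs between compounds; % is scaled to controls: 0 for no effect and ±100 for the full control effect; nearly all actives have a fitted effect of over 35% in size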). As to conditions: purified USP1/UAF1, Ub-rhodamine cleavage fluorescence; series mostly up to 54.9 µM. The method in brief: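 In 50mM HEPES pH 7.8 containing 0.5mM EDTA, 1mM TCEP, 0.1 mg/ml BSA and 0.01% Tween-20, 1nM USP1/UAF1 is exposed to compound for 15 min, then Ub-Rho (150nM final) is added and fluorescence is read over time.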

[17] abbreviates: measured here: cell count channel max response.
[18] abbreviates: measured here: lipid channel max response.

SMILES strings stand for the structures. Inconclusive results are not listed. Calls of active or inactive are those of the source. Unless noted, calls follow the shape of the dose curve; as a rule, active = well fitted curve in either direction with a large enough effect (not every such curve was filed as active); inconclusive = small, poorly fitted or top-dose-only effect, or another doubt; inactive = flat fitted curve, though single readings scatter.

Sequence of Cytochrome P450 3A4 (Homo sapiens) (P08684 whole entry, looked up): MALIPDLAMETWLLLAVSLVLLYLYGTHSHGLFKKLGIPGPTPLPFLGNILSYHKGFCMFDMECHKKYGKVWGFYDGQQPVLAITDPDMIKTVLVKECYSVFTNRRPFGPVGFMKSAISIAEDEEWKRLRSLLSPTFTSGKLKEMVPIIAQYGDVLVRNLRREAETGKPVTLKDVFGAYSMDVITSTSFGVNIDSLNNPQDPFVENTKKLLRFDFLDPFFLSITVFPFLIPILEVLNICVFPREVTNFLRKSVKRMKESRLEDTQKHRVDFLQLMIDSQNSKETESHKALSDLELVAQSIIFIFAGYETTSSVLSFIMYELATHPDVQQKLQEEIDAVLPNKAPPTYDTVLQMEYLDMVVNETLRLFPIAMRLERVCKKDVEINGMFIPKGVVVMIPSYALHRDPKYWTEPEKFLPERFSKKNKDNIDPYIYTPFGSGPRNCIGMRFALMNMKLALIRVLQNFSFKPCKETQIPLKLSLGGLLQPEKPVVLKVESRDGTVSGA
Sequence of Lysosomal acid glucosylceramidase (Homo sapiens) (P04062 whole entry, looked up): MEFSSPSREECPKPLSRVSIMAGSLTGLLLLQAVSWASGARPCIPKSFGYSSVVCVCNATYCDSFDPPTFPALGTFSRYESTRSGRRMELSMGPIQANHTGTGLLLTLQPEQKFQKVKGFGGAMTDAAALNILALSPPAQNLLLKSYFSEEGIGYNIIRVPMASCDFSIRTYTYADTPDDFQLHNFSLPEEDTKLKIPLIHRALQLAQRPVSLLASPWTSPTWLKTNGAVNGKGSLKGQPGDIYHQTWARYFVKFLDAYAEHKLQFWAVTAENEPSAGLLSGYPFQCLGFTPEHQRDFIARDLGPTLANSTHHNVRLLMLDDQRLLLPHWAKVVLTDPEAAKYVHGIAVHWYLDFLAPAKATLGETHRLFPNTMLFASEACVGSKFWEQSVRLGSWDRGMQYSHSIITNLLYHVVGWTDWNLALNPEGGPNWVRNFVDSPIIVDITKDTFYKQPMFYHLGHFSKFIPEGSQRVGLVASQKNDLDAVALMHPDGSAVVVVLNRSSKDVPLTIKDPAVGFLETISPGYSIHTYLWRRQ
Sequence of Glucocorticoid receptor (Homo sapiens) (P04150 whole entry, looked up, the tested form may be a part): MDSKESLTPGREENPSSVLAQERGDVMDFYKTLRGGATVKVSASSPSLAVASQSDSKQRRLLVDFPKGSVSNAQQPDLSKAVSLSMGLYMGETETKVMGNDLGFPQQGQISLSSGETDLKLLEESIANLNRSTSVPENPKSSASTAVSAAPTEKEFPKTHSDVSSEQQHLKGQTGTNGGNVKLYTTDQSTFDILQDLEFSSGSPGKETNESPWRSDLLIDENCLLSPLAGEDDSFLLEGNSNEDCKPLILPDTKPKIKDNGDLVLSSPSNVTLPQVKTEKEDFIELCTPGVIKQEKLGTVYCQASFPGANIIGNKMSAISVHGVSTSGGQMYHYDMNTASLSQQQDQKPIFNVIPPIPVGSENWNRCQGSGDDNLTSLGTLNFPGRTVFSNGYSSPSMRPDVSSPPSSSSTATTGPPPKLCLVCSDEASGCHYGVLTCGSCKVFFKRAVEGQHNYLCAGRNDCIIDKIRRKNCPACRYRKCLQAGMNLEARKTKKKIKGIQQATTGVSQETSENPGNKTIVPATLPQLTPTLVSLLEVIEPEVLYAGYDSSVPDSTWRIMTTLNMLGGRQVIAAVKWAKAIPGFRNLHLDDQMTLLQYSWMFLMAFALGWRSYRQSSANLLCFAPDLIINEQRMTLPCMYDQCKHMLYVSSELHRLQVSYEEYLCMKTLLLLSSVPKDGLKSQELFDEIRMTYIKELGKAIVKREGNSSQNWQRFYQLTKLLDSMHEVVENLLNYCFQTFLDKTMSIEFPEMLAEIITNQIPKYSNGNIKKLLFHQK
Sequence of 3',5'-cyclic-AMP phosphodiesterase 4B (Homo sapiens) (Q07343 whole entry, looked up): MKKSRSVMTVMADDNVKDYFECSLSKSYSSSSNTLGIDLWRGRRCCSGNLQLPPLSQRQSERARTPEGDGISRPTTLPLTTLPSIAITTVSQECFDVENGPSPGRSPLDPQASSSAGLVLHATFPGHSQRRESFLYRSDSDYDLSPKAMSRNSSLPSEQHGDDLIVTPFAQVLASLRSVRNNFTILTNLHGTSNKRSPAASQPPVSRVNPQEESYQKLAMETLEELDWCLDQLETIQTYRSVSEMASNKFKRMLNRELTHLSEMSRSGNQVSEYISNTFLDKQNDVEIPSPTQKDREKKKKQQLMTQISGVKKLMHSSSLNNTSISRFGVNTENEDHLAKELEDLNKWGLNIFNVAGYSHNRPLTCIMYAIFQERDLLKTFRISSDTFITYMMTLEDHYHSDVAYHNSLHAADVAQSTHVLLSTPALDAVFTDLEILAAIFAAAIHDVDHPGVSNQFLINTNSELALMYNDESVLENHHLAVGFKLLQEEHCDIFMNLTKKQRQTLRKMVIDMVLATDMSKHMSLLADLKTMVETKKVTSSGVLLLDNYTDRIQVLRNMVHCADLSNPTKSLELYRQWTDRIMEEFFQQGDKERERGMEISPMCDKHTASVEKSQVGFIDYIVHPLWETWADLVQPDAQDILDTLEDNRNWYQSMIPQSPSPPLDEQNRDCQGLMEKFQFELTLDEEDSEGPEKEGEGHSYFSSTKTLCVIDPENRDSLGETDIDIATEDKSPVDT
Sequence of Cytochrome P450 1A2 (Homo sapiens) (P05177 whole entry, looked up): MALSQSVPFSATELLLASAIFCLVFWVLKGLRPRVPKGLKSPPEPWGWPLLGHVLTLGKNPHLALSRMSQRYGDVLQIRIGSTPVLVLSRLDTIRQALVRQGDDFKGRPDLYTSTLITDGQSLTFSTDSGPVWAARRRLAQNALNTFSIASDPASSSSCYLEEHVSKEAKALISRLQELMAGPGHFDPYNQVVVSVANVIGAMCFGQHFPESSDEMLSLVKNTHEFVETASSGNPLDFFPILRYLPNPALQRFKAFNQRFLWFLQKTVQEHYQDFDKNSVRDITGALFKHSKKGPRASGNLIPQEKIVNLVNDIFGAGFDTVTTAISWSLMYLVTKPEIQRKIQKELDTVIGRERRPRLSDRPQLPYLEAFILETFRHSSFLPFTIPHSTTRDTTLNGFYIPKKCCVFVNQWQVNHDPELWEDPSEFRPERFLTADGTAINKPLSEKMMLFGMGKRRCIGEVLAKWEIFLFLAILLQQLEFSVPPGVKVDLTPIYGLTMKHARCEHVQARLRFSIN
Sequence of Cytochrome P450 2C9 (Homo sapiens) (P11712 whole entry, looked up): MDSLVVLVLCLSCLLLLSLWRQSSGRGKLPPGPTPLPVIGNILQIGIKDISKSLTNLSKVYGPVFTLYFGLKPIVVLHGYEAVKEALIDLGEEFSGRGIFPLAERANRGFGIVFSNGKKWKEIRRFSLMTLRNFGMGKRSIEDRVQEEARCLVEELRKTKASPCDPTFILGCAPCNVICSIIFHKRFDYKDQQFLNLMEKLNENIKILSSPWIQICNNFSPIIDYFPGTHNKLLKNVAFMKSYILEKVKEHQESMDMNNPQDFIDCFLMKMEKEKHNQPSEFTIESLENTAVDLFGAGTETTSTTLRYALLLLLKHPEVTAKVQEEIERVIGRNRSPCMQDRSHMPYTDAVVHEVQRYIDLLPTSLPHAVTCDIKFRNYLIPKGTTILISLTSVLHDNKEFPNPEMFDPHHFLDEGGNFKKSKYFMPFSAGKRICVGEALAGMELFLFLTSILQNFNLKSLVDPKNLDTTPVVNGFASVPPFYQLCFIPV
Sequence of Cytochrome P450 2C19 (Homo sapiens) (P33261 whole entry, looked up): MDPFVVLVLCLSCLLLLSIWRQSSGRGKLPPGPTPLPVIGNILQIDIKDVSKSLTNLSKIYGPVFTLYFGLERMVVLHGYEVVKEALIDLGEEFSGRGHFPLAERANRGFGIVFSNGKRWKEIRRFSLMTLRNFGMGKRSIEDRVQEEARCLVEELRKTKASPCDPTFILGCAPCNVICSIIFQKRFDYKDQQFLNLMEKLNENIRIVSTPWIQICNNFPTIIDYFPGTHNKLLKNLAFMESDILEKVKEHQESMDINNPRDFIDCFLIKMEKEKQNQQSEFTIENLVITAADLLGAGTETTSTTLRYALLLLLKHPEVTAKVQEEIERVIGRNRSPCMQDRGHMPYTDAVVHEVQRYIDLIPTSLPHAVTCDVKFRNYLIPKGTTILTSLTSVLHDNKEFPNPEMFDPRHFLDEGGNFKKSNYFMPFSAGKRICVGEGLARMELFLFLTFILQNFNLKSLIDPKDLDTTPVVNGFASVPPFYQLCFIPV
Sequence of Ubiquitin carboxyl-terminal hydrolase 1 (Homo sapiens) (O94782 whole entry, looked up): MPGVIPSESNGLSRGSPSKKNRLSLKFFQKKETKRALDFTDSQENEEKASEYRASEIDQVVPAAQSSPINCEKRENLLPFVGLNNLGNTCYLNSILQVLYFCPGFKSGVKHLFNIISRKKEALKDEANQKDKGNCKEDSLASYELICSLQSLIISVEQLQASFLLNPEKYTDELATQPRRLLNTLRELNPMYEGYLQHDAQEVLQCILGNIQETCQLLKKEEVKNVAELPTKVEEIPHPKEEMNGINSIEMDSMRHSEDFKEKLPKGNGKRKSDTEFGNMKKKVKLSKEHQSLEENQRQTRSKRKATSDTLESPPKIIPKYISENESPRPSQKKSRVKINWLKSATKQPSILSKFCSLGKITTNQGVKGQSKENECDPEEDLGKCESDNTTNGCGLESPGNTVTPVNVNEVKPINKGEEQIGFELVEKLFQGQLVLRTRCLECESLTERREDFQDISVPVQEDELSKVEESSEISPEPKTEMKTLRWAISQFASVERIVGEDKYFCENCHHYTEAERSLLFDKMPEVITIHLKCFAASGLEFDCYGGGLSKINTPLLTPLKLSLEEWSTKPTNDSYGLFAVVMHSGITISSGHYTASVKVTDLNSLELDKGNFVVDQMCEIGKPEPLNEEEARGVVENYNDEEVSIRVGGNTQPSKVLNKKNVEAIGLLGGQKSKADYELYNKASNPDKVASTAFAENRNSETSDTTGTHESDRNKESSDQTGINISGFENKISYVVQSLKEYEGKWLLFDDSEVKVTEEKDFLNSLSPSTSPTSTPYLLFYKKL

For the compound `O=S(=O)(c1ccccc1)N1CCC[C@@]2(CCN(c3ncccn3)C2)C1`, the Potency in assay [1] was > 11.4 µM (inactive); in [5], > 46 µM (inactive). The activity change, negative = inhibition was -0.184% (inactive) in [2], 27.1% (inactive) in assay [3] and 4.79% (inactive) in [8]. The activity, negative = inhibition in assay [4] was -4.75% (inactive). Also, the Potency entry in assay [6] and in [7] was “inactive” in each case. In addition, the max response in [8] (setting [17]) came out at 6.87%; in assay [8] (setting [18]), 13%. Further, in [9], the result was inactive.
Turning to `O=C(c1ccncc1)N1CCC[C@@]2(CCN(C(c3ccccc3)c3ccccc3)C2)C1`, the Potency is > 11.4 µM (inactive) in [1] and > 46 µM (inactive) in assay [5]. In addition, the figures for the activity change, negative = inhibition in assay [2], in [3] and in assay [8] were -4.57% (inactive), 17.1% (inactive) and -4.39% (inactive), respectively. Besides, the activity, negative = inhibition in [4] is 0.76% (inactive). Also, in assay [6], the Potency entry was “inactive”. Moreover, the results for the max response in [8] (setting [17]) and in assay [8] (setting [18]) were -3.62% and -3.76%, respectively. Moreover, in assay [9], the outcome was inactive.
For the compound `N#Cc1ccc(CN2CCCC3(CCN(C(=O)c4ccncc4)CC3)C2)cc1`, the Potency was > 11.4 µM (inactive) in [1] and > 46 µM (inactive) in assay [5]. Further, the figures for the activity change, negative = inhibition in assay [2] and in assay [8] were -16.7% (inactive) and 2.04% (inactive), respectively. In addition, the Potency entry in assay [10], in [6], in assay [7], in [11], in [12] and in assay [13] was “inactive” in each case. Further, the max response in assay [8] (setting [17]) worked out at 4.42%; in assay [8] (setting [18]), 7.34%. For the same compound, the outcome in assay [9] was inactive.
For the compound `CS(=O)(=O)Nc1cccc(-c2nc(NCc3cccs3)c3ccccc3n2)c1`, the Potency in assay [1] is > 2.29 µM (inactive); in assay [10] it was 1 µM (active); in [5] it was > 46 µM (inactive); in [14] it was 3.16 µM (active). The values for the activity change, negative = inhibition in [2] and in [8] were -19.7% (inactive) and 6.98% (inactive), respectively. Also, the Potency result in [6], in [12] and in assay [16] was “inactive” each time. Besides, the outcome in assay [15] and in assay [9] was inactive. The max response in [8] (setting [17]) is -9.8%; in [8] (setting [18]), -2.81%.
